Where “and” joins values, the source holds several entries; their conditions need not be identical. Equal entries are not always repeated. For part of these data: Results with a measured potency or affinity are listed apart.

What all share (set-up): scale not given: direction of the effect not stated beside the values
Assay [1] has as its target Protein translocase subunit SecA (Escherichia coli (strain K12)) (UniProt P10408). Kind of assay: Assay to Identify E. coli SecA ATPase Inhibitors. The following applies: 30 µM. Format: functional.
Assay [2] concerns the target T1, Ubiquitin-activating enzyme e1, putative (Leishmania donovani (strain BPK282A1)) (UniProt E9BSI1).
T1 sequence (whole entry): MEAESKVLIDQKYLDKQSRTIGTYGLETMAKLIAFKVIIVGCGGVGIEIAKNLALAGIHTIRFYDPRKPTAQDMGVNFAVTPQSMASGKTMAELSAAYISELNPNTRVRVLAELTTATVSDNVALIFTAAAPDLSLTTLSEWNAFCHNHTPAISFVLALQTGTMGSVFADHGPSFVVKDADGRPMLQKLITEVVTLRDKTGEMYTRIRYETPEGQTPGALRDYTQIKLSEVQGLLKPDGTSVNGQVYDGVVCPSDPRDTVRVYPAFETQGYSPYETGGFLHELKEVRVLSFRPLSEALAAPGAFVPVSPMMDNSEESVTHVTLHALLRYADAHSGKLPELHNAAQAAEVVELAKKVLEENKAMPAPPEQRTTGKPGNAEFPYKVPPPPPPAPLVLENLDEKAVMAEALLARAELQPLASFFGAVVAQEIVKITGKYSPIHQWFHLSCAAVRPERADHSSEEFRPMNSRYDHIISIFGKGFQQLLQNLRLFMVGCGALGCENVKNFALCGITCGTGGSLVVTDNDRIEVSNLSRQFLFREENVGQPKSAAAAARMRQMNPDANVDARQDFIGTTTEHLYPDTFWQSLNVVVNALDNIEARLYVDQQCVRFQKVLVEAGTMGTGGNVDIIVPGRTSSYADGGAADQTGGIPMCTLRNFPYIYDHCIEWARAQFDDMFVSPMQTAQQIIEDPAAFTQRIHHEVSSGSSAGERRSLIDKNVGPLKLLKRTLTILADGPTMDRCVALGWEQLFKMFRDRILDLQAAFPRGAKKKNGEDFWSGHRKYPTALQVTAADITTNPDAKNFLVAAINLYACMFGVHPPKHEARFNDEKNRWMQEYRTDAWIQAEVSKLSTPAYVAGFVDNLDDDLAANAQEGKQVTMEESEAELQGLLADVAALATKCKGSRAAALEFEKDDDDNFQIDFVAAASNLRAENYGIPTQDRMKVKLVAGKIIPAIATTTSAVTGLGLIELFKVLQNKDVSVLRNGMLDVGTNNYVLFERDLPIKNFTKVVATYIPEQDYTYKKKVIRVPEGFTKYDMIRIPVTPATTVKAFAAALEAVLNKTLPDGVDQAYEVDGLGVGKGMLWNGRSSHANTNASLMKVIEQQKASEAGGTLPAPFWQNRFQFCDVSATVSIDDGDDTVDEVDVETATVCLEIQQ
Nature of the assay: Leishmania donovani Ubiquitin Activating Enzyme (LdE1). Format: functional. The following applies: 30 µM.

In assay [3] the target is AMP-activated protein kinase, AMPK (Homo sapiens) (UniProt P54646+O43741+P54619+Q9UGJ0+Q9Y478+Q13131+Q9UGI9). Nature of the assay: AMP-dependent Kinase enzyme assay. An in vitro enzyme assay that detects ADP turnover that is directly proportional to AMPK activity. This uses naive AMPK that is activated during the assay with MK-8722. Format: functional. The settings on record: 30 µM.

Assay [4] addresses Sialic acid-binding Ig-like lectin 9 (Homo sapiens) (UniProt Q9Y336). Kind of assay: Hs-Siglec9 ALPHAscreen SOP 20170721. The following applies: 10 µM. (In Alpha technology, singlet oxygen from a donor bead excites a nearby acceptor bead.)
A further assay relates to Trypanosoma cruzi. Kind of assay: Trypanosoma cruzi phosphomannomutase and mannose-1-phosphate guanylyltransferase assay. Format: functional. The settings on record: 10 µM.
Assay [5] concerns the target T2, Arginase-2, mitochondrial (Homo sapiens) (UniProt P78540).
T2 sequence (whole entry): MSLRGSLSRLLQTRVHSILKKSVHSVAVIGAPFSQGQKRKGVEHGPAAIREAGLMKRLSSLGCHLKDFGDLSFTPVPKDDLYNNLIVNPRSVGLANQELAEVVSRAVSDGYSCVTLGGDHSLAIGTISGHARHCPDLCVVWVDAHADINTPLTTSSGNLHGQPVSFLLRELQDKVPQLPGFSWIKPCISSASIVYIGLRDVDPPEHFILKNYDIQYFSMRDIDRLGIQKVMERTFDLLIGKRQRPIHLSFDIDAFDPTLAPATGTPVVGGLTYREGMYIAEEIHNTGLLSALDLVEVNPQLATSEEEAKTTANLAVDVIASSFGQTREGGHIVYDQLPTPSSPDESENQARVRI
Nature of the assay: in vitro enzyme assay to detect the production of urea directly proportional to the activity of Arginase II. Further: in the data most compounds retested in dose-response had high values. In kind it is functional.

Assay [6] concerns the target T3, Proteasome subunit beta (Trypanosoma cruzi) (UniProt O96673).
T3 sequence (whole entry): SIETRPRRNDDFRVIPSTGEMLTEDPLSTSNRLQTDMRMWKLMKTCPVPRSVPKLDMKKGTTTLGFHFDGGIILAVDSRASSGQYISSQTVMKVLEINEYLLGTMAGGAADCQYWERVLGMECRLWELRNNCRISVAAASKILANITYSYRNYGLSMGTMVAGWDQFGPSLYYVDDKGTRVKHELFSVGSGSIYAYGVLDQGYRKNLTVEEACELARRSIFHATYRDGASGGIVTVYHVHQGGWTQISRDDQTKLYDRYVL
Nature of the assay: Trypanosoma cruzi proteasome chymotrypsin-like activity (TcProtChymo) assay. Further: in the data most compounds retested in dose-response had high values. In kind it is functional. The settings on record: 9.37 µM.

The species named for a further assay is Homo sapiens. Nature of the assay: To identify inhibition of the IFN signalling (Jak-Stat) pathway via expression of an eGFP reporter gene under the control of an IFN-stimulated response element (ISRE) containing MxA promoter. In kind it is functional. The following applies: 30 µM. On the technique in general: A reporter such as luciferase makes a cellular process visible.

Assay [7] deals with T4, Tyrosyl-tRNA synthetase, putative (Trypanosoma cruzi (strain CL Brener)) (UniProt Q4DSP6).
T4 sequence (whole entry): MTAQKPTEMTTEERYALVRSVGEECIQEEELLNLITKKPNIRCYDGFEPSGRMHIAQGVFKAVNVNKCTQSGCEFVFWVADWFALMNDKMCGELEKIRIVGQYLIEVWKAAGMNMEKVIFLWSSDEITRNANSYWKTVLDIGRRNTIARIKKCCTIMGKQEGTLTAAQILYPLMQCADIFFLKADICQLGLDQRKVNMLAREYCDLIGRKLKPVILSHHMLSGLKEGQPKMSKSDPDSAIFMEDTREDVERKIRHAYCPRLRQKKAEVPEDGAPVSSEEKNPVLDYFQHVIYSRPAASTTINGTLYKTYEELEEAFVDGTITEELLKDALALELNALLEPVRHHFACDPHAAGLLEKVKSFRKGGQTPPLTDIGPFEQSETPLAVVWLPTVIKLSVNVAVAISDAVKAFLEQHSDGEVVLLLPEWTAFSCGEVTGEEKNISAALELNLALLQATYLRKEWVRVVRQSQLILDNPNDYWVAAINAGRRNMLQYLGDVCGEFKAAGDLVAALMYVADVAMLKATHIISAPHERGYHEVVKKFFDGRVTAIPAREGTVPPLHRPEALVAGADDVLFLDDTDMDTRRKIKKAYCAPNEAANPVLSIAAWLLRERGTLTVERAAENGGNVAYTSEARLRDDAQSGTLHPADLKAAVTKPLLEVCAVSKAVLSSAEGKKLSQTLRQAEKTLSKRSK
Nature of the assay: Trypanosoma cruzi tyrosyl tRNA synthetase (TcYRS) _High Tyrosine SOP. Further: in the data most compounds retested in dose-response had high values. Format: functional. The settings on record: 30 µM.

The target of assay [8] is T4, Tyrosyl-tRNA synthetase, putative (Trypanosoma cruzi (strain CL Brener)). Nature of the assay: Trypanosoma cruzi tyrosyl tRNA synthetase (TcYRS) SOP. Format: functional. The settings on record: 30 µM.
For assay [9], the target named is Chromo domain-containing protein 1 (Saccharomyces cerevisiae (strain ATCC 204508 / S288c) (Baker's yeast)) (UniProt P32657). Kind of assay: ScCHD-1 Enzyme Inhibition Assay. Further: in the data most compounds retested in dose-response had high values. Format: functional. The following applies: 30 µM.
For the next assay, the system named is N/A. Kind of assay: Trypanosoma cruzi proteasome luciferase counter-screen. Format: functional. The following applies: 9.37 µM.

Sialic acid-binding Ig-like lectin 9 (Homo sapiens), sequence (Q9Y336 whole entry): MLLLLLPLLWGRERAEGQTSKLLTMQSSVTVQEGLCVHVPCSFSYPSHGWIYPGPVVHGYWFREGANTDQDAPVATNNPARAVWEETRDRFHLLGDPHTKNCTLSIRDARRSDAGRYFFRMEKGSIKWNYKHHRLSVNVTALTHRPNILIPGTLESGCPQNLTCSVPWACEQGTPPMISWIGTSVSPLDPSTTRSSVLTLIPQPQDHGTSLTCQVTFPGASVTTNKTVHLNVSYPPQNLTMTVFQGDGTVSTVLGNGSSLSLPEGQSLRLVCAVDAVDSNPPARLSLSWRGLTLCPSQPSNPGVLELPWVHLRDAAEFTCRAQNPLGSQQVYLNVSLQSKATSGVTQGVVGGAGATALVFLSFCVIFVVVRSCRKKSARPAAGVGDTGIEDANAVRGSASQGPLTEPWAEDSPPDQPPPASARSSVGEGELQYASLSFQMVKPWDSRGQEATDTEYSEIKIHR
Chromo domain-containing protein 1 (Saccharomyces cerevisiae (strain ATCC 204508 / S288c) (Baker's yeast)), sequence (P32657 whole entry, the tested form may be a part): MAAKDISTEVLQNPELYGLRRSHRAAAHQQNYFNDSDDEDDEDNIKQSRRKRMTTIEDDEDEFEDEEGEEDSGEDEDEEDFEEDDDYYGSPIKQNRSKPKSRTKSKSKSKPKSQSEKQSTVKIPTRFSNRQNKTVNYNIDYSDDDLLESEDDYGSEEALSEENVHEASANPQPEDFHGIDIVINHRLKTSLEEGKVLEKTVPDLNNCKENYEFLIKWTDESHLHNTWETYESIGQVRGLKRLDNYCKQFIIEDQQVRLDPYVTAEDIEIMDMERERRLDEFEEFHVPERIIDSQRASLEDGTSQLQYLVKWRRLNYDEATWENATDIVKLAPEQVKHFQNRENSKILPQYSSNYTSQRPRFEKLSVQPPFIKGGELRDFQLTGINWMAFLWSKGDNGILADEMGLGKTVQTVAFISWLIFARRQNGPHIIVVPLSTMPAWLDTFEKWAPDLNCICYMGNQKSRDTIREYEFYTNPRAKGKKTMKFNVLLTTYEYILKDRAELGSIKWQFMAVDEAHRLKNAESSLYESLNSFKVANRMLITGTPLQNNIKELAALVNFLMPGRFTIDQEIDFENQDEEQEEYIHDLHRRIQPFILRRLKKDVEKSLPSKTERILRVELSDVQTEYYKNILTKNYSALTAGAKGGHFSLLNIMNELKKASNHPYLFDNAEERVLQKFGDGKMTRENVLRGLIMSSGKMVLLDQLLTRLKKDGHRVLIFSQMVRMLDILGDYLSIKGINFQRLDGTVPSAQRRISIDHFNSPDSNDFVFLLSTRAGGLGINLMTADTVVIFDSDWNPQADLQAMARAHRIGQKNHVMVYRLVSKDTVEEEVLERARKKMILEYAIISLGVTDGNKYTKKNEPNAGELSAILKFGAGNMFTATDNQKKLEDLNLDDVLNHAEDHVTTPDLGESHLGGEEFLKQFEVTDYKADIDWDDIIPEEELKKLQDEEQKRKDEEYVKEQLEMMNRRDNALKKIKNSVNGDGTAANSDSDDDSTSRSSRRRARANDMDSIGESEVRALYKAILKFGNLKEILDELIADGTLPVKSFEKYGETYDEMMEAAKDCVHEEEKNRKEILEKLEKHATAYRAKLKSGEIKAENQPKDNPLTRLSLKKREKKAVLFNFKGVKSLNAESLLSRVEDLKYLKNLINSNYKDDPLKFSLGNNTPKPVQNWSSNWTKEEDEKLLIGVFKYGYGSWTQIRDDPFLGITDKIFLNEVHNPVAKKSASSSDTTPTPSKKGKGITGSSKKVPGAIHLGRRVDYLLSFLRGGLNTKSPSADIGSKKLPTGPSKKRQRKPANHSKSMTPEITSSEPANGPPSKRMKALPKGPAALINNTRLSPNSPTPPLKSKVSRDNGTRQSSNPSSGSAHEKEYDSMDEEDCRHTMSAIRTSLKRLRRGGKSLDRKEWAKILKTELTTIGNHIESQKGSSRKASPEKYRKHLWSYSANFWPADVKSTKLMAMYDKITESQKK
Protein translocase subunit SecA (Escherichia coli (strain K12)), sequence (P10408 whole entry): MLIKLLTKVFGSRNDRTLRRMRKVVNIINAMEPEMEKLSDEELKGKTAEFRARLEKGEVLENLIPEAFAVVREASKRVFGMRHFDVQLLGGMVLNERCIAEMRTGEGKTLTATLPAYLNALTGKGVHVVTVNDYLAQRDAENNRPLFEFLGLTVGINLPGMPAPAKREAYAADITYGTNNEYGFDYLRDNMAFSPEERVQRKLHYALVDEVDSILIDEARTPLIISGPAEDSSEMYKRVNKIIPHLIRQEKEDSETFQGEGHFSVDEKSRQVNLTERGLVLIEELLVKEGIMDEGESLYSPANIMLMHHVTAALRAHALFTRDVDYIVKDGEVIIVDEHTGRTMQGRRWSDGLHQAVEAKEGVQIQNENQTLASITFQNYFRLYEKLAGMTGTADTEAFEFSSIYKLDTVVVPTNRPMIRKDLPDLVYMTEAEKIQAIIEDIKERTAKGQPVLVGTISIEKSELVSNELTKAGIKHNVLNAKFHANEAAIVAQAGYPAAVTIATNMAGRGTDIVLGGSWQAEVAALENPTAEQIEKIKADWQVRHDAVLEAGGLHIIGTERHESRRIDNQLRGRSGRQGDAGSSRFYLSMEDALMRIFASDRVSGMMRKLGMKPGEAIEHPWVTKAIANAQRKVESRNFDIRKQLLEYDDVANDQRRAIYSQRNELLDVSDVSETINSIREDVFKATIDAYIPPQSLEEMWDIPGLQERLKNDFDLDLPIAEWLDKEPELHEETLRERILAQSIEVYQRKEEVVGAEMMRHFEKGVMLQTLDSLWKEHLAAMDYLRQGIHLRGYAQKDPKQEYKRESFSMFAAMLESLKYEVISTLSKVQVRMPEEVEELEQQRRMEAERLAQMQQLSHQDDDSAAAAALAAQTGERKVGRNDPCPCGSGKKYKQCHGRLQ

As for `O=c1[nH]c2c(c(=O)n1C1CCCCC1)CCC2NCCc1ccccc1` (stereo unspecified), the Percent Effect was -2.86% in assay [1]; 1.33% in [2]; -8.89% in assay [3]; 6.39% in [4]; 2.75% in the assay on Trypanosoma cruzi; 1.62% in [5] (30 µM). Further, the Percent Effect was -3.35% in assay [5] (33.3 µM); 2.22% in assay [6]; -14.6% in the assay listed under Homo sapiens; -3.17% in assay [7]; 0% in assay [8]; -3.17% in [9].

With `COc1ccc(C(=O)N2C[C@@H](C(=O)O)[C@H](c3ccccc3C)C2)c(O)c1`, the Percent Effect is -5.13% in assay [1]; 5.41% in assay [2]; -4.36% in assay [3]; 32% in [4]; 1.86% in the assay with Trypanosoma cruzi; 4.87% in [5] (30 µM). The Percent Effect is -0.248% in assay [5] (33.3 µM); 9.53% in [6]; -12.1% in the assay listed under Homo sapiens; 6.45% in assay [7]; 16.1% in assay [8]; -2.87% in assay [9].

In the case of `c1ccc2sc(N3CCOC(Cn4cccn4)C3)nc2c1` (stereo unspecified), the Percent Effect in assay [1] is -6.09%; in assay [2], 13.5%; in assay [3] it was -6.61%; in assay [4] it was 25.1%; with Trypanosoma cruzi it was 4.25%; in [5] (33.3 µM), -6.41%. The Percent Effect in assay [6] was 38.1% and 31.4% and 25.9%; with N/A it was 10.8% and 13.7%; in the assay filed under Homo sapiens, 17.4%; in assay [7] it was 8.37%; in assay [8] it was 25.9%; in assay [9] it was -17.7%.

On to `NC(=O)c1nc(COc2ccc3c(c2)OCO3)no1`, for which the Percent Effect was 2.5% in assay [1]; 9.33% in [2]; 10% in [3]; 1.5% in assay [4]; -8.84% in the assay on Trypanosoma cruzi; -7.22% in [5] (33.3 µM). Also, the Percent Effect was 45% and 40.2% and 44% in [6]; 21.3% and 24% with N/A; 3.46% in the assay listed under Homo sapiens; 2.12% in assay [7]; 10.3% in assay [8]; -8.03% in assay [9].

As for `CN(C)C(=O)CNC(=O)c1cc(Br)c2c(c1)OCCO2`, the Percent Effect in assay [1] was -5.71%; in assay [2], 8%; in [3] it was -2.43%; in assay [4], 7.31%; in the assay on Trypanosoma cruzi it was 4.58%; in assay [5] (30 µM), 4.87%. Also, the Percent Effect in assay [5] (33.3 µM) is 1.56%; in assay [6], 21.6%; in the assay listed under Homo sapiens, -10.2%; in assay [7], 7.1%; in assay [8] it was 18.5%; in [9], -4.33%.

As to `CNC(=O)[C@@H]1C[C@H]2CN(C(=O)c3ccco3)C[C@H]2N1C`, the Percent Effect in assay [1] was -1.85%; in assay [2], 2.67%; in assay [3], -2.42%; in assay [4], 4.75%; with Trypanosoma cruzi, -3.67%; in [5] (30 µM) it was -9.19%. Also, the Percent Effect in assay [5] (33.3 µM) was -21%; in assay [6], 3.76%; in the assay listed under Homo sapiens it was -3.26%; in assay [7], 4.17%; in assay [8], 5%; in [9], -5.57%.

`O=C(Cn1nc2c(cc1=O)CCCC2)N[C@@H](Cc1ccccc1)C(=O)O`: the Percent Effect is 0.621% in assay [1]; 9.33% in assay [2]; 0.52% in assay [3]; -1.3% in assay [4]; 0.197% in the assay with Trypanosoma cruzi; 0.54% in assay [5] (30 µM). For the same molecule, the Percent Effect is 0.88% in assay [5] (33.3 µM); 16.1% in assay [6]; 24.4% in the assay filed under Homo sapiens; 5.29% in assay [7]; 12.8% in assay [8]; -9.91% in assay [9].

Regarding `CC(O)CNCc1ccc(OCc2ccc3c(c2)OCCO3)cc1` (stereo unspecified), the Percent Effect in assay [1] is 0.112%; in assay [2], 10.5%; in [3], 0.644%; in assay [4], -9.17%; in the assay with Trypanosoma cruzi, -3.6%; in assay [5] (33.3 µM) it was -2.37%. The Percent Effect in [6] is 61.5% and 58.6% and 62.4%; with N/A, 31.4% and 28.6%; in the assay filed under Homo sapiens, -4.62%; in assay [7] it was 1.06%; in assay [8], 5.2%; in assay [9], -3.79%.

Source of the values: ChEMBL document CHEMBL3988442, “University of Dundee, Small-Polar-MMV Screening Library” (2021).
